From PubChem BioAssay (NCI) come the findings set out here.

Compounds without any hit were thinned out: in the full panel of roughly 83,000, 20% have a hit.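 Negative percent growth values reflect cell death: -40 means 40% of the cells present at the start died, and -100 means all died.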 The source made the active and inactive calls. How the source made its calls: active means growth percent below 10; inactive means the rest.

This experiment concerns IGROV1 ovarian. The experiment is described as follows: NCI-60 one-dose screen, 48 h (100 = growth as untreated, 0 = no growth, -100 = all killed). The settings on record: 10 µM unless noted.
Regarding `CCC1S/C(=N\N=C(/C)c2cccs2)N(c2ccccc2)C1=O` (stereo not given), the growth is -27.2% (active). Next, `COc1ccc2c(c1)/C(=C/c1c(-c3cc(OC)c(OC)c(OC)c3Br)nc3sccn13)C(=O)N2`: 45.7% (inactive); `N#CC(C#N)=C(C#N)c1c[nH]c2ccccc12`: 75.2% (inactive); `CNC(=O)NN`: 108% (inactive). Next, `ClC1c2ccccc2CCc2ccccc21`: 72.5% (inactive). Turning to `COc1ccc(-c2cc3ccc(N(C)C)cc3nc2N)c(F)c1`, the growth was 54.3% (inactive). Regarding `CCOC(=O)C(C)(CSSCC(C)(NC(=O)c1ccc2ccccc2c1)C(=O)OCC)NC(=O)c1ccc2ccccc2c1` (stereo not given), the growth was 93.3% (inactive).

`COc1ccc(-c2cc(-c3nnc(SC/C(=N\O)c4ccccc4)n3-c3ccccc3)c3ccccc3n2)cc1`: the growth is 105% (inactive). In the case of `CC(=O)Nc1ccc([I+]c2ccc([N+](=O)[O-])cc2)cc1`, the growth was 80.8% (inactive). Next, `O=[N+]([O-])c1ccc(NS(=O)(=O)c2ccccc2)c2ccccc12`: 30.2% (inactive); `COc1ccc(-c2c(C#N)cnc(N)c2-c2nc3cc(C)c(C)cc3[nH]2)cc1`: 36.4% (inactive). Next, `S=c1n(CNc2ccc(Cl)nn2)nc(-c2cc(Cl)cc(Cl)c2Cl)n1/N=C/c1ccc(Cl)cc1`: 76.2% (inactive); `Cc1ccc2c(c1)Nc1ccc(C)cc1C2(C)C`: 106% (inactive); `Clc1ccc2c(NCCNc3nc(Cl)nc4ccccc34)ccnc2c1`: -85% (active).

On to `CN1CCN(Cn2nc(-c3cc(Cl)cc(Cl)c3Cl)n(/N=C/c3ccc(Cl)cc3)c2=S)CC1`, for which the growth was 108% (inactive).
